Beta apoptosis: beta cell apoptosis inhibition; hit rate 0.8% among 300,000; protection from apoptosis, % (no concentration beside the values); INS-1E cytokine-induced death, ATP luminescence, 48 h; percent of positive-control rescue, neutral wells zero; AID 435005;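 active = Every replicate reaches about 75%, or at least half do and their mean reaches it too, limit read from the data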;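 also: 0% = cytokine-treated negative control wells and 100% = positive control rescue; higher means more ATP so stronger rescue from cytokine killing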
Mdm2-MdmX inh: human Mdm2/MdmX binding inhibition. SaOS-2 split-luciferase Mdm2/MdmX complementation, luminescence. hit rate 3% among 330,000. AID 485346. inhibition, % at 8 µM. O15151+Q00987;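 active = inhibition of at least 50% at 8 µM in the primary screen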
CSC inhib: blocks cancer stem cells; hit rate 1.1% among 300,000; AID 2717; cancer stem cell-like cells viability, luminescence; inhibition, % at 7.5 µM; in the data active = inhibition above about 75%; tested in HMLE shEcad cells
NR3A LBD binder: modulates the human NR3A ligand-binding domain. hit rate 2.5% among 340,000. Tm shift relative to glycine control, % at 25 µM. NR3A LBD differential scanning fluorimetry, Tm shift; 0% = protein alone, 100% = glycine-bound protein;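 active = melting temperature shift of at least 10% of the positive control shift, at one fixed dose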
Gli-Sufu block: blocks Gli-Sufu signaling in a luciferase reporter; Sufu-KO-LIGHT fibroblasts, Gli luciferase reporter luminescence; inhibition, % at 5 µM; hit rate 0.74% among 340,000; AID 588413;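 active = inhibition above about 55%, limit read from the data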;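 also: 0% = DMSO-treated cells and 100% = wells with medium but no cells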
MPTP block: blocks calcium-induced mitochondrial swelling; hit rate 1.4% among 360,000; inhibition, % at 10 µM; isolated mouse mitochondria, Ca2+ swelling absorbance, 30 min;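 active = inhibition of 50% or more, scaled per plate between neutral and stimulator controls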;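 also: 0% = DMSO wells given calcium and 100% = 1 mM EGTA wells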
Mdm2 MdmX conf: human Mdm2/MdmX binding inhibition, confirmed | shares compounds with Mdm2-MdmX inh | luminescent assay | inhibition, % at 8 µM | hit rate 55% among 10,000 | AID 489028; in the data active = inhibition above about 40%
Full FLuc ctr: full-length luciferase inhibition in Mdm2/MdmX counter-screen | inhibition, % at 8 µM | SaOS-2 full-length luciferase counterscreen, luminescence | shares compounds with Mdm2-MdmX inh | hit rate 77% among 6,200;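 active = mean inhibition at 8 µM reaching about 37%, which flags the compound as non-specific, limit read from the data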;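 also: p53-null SaOS-2 cells with luciferase driven by a doxycycline-inducible promoter; compound on cells about two nights before reading with doxycycline added after day one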
Active calls of the source: *; ? = inconclusive; . = no result shown. An excerpt weighted towards active compounds, which were near 6.6% of everything screened.

SMILES	Beta apoptosis	Mdm2-MdmX inh	CSC inhib	NR3A LBD binder	Gli-Sufu block	MPTP block	Mdm2 MdmX conf	Full FLuc ctr
CC(=O)N(/N=C1\Sc2ccccc2C1=O)c1ccccc1C	-3	-42	13	-2	0	3	.	.
COc1ccc(C(CC(=O)c2ccc(C)cc2)C(C#N)C#N)cc1OC (centres undefined)	-22	56*	73	-7	-10	1	44*	47*
c1ccc(-c2nc(NCc3ccco3)c3ccccc3n2)nc1	101*	65*	-6	-1	-7	-2	-8	.
C=C[C@@H]1c2cc(C)ccc2N(S(=O)(=O)c2ccc(C)cc2)[C@H](c2ccc(OC(C)=O)cc2)C1(C#N)C#N	17	72*	113*	-1	-10	1	65*	72*
C/C(=N\Nc1nc2ccccc2[nH]1)c1ccc([N+](=O)[O-])cc1	26	55*	8	-4	-4	24	2	.
CC1(C(=O)Nc2ccc(F)cc2F)CCN1C(=O)Cc1ccccc1 (centres undefined)	.	.	.	.	.	1	.	.
O=c1c2c3c(sc2nc2n1CCCS2)CCCC3	2	-32	-6	1	-21	0	.	.
CCOc1ccccc1-c1nc(CN2CCCN(C(=O)c3ccco3)CC2)c(C)o1	6	-23	-6	-1	3	-1	.	.
COc1ccc(N2CCN(Cc3cc(=O)oc4cc(-c5ccccc5)c(O)cc34)CC2)cc1	34	89*	-6	-16	1	-3	59*	22
Cc1ccccc1-c1cccc([C@@H]2C[C@H]3[C@H](CON3C)CN2C(=O)CCc2ccccc2)c1	.	.	.	-2	3	-1	.	.
O=C(Nc1nc(-c2ccccc2)cs1)Nc1ccc(F)cc1F	13	45	15	2	-10	2	.	.
CC1(C(=O)NS(=O)(=O)c2ccccc2)CCN1C(=O)Cc1cc(F)ccc1F (centres undefined)	.	.	.	.	.	0	.	.
COc1ccc(-c2csc3nc(-c4cccnc4)nc(Cl)c23)cc1OC	19	81*	50	-21	15	22	31	.
C=CCc1cccc(/C=N/NC(=O)C(=O)Nc2ccc(C)cc2)c1O	.	4	9	-2	-11	-1	.	.
COc1ccc(-c2ccc(OC)cc2)cc1	-2	-9	-13	1	-34	2	.	.
Clc1ccc(-n2ncc3c(N4CCCCCC4)ncnc32)cc1	.	91*	59	2	.	2	88*	98*
O=c1c2cc(N3CCOCC3)ccc2[nH]c(=S)n1CCCN1CCN(c2ccccc2F)CC1	2	58*	.	.	.	.	32	.
CN(C)S(=O)(=O)c1cccc(NC(=S)N/N=C/c2cccc(O)c2)c1	-7	-48	-7	-1	15	2	.	.
CN(C)c1ccc(C(=O)c2ccc(N(C)C)c3ccccc23)cc1	44	56*	5	0	7	1	50*	181*
S=c1[nH]nc(-c2ccc(Cl)cc2)n1/N=C/c1ccco1	-16	-7	9	1	2	4	.	.
CCN(c1ccccc1)S(=O)(=O)c1cc(C(=O)OC2CCOC2=O)ccc1C (centres undefined)	4	2	.	-3	-3	-1	.	.
CC(=O)Nc1ccc(NC(=O)COC(=O)c2ccccn2)cc1	-5	20	3	-1	-4	-4	.	.
COCCNC(=O)CSC1=N/C(=C/c2ccc(Cl)c(Cl)c2)C(=O)N1c1ccccc1F	?	18	-2	-6	7	0	.	.
Cc1ccc(-c2[nH]c(-c3ccc(C(=O)O)cc3)nc2-c2ccccc2)cc1	-4	-36	7	-34	4	3	.	.
O=C(CSc1nc2ccc(Nc3nc(N4CCOCC4)nc(N4CCOCC4)n3)cc2s1)Nc1ccccc1Cl	-8	89*	45	-9	3	1	38	88*
SMILES	Beta apoptosis	Mdm2-MdmX inh	CSC inhib	NR3A LBD binder	Gli-Sufu block	MPTP block	Mdm2 MdmX conf	Full FLuc ctr
N=c1ccn2c(n1)O[C@H]1[C@@H](CO)[C@H](O)O[C@H]12	9	69*	56	3	37	-3	61*	43*
CN(C)Cc1c(C(=O)N/N=C/c2ccc(-c3ccccc3)cc2)nnn1-c1nonc1N	-4	-5	-10	3	-11	0	.	.
COc1cc(/C=C2/CCC/C(=C\c3cc(O)c(OC)c(Cl)c3)C2=O)cc(Cl)c1O	9	95*	119*	1	5	18	80*	52*
CC(C)Cc1nnc(NC(=O)c2ccc3c(c2)NC(=O)C(C)S3)s1 (centres undefined)	3	23	2	-2	-5	-1	.	.
O=C(c1ccc2c(=O)n3c(nc2c1)CCCCC3)N1CCN(C(c2ccccc2)c2ccccc2)CC1	8	63*	54	-3	8	-2	22	.
COc1cc(NS(=O)(=O)c2ccc(N/C=C(\C#N)c3nc4cc(Cl)ccc4o3)cc2)nc(OC)n1	22	54*	95*	6	34	-5	44*	35
O=C(NCc1ccco1)c1nc2c(nnn2Cc2ccccc2Cl)c(=O)[nH]1	10	88*	94*	0	-3	0	93*	21
O=C(Cc1csc(Nc2nc(=S)[nH]c3ccccc23)n1)NCc1ccc(Cl)cc1	6	74*	-4	4	.	1	6	.
O=C(Nc1cccc2ccccc12)c1ccc(Cn2cc(Cl)cn2)cc1	-11	16	-2	-3	3	0	.	.
COC(=O)c1ccc(COc2ccc(/C=N/Nc3nc(C)cc(=O)[nH]3)cc2)cc1	7	-2	-11	0	-15	2	.	.
O=C(c1cnn2c(C(F)(F)F)cc(-c3cccs3)nc12)N1CCN(C(c2ccccc2)c2ccccc2)CC1	25	62*	21	-1	-24	0	59*	68*
CC(C)Cn1c(CNC(=O)c2ccccc2)nc2ccccc21	-2	-5	2	-1	2	-1	.	.
CN1CCN(S(=O)(=O)c2cccc(C(=O)Nc3ccccc3N3CCCCC3)c2)CC1	6	17	59	-1	11	-1	.	.
N#C/C(=C(/O)COC(=O)c1ccc(O)cc1)c1nc2ccccc2[nH]1	-8	18	-2	-2	-3	3	.	.
O=C(Cn1cc(C(=O)C2CC2)c2ccccc21)NCc1ccc2c(c1)OCO2	-9	-10	-9	-1	-2	1	.	.

Assay outcomes from PubChem BioAssay.
